Experimental data as given in PubChem BioAssay (NCI).
Compounds without any hit were thinned out: in the full panel of roughly 79,000, 15% have a hit. Values without a mark were called inactive. Activity calls are given as the source filed them. No stated cut-off is given here; in the data, active means growth inhibition above about 70%; inactive means the rest.

What was measured:
[1] = NCI Yeast Anticancer Drug Screen. Data for the rad50 strain (AID 155);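 further: 0% = growth of vehicle-only cultures of the same strain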; settings: S. cerevisiae rad50 strain growth inhibition; at 50.0 µM; stronger effect = higher value
How it was run: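 DNA repair mutant yeast, compound exposure, growth read-out; inhibition is taken relative to vehicle.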

[2] = NCI Yeast Anticancer Drug Screen. Data for the mec2-1 strain (AID 157); settings: S. cerevisiae mec2-1 strain, at 50.0 µM, stronger effect = higher value
How it was run: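 Growth inhibition is read against vehicle-treated controls after compound exposure of the mec2-1 yeast strain, which is defective in DNA damage repair or cell cycle control.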

[3] = NCI Yeast Anticancer Drug Screen. Data for the sgs1 mgt1 strain (AID 161);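 further: 0% = growth of cultures given vehicle only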; settings: S. cerevisiae sgs1 mgt1 strain, at 50.0 µM, stronger effect = higher value
How it was run: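 Compounds are added to genetically altered yeast, and growth is compared with cultures given vehicle alone to give percent inhibition.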

[4] = NCI Yeast Anticancer Drug Screen. Data for the cln2 rad14 strain (AID 165);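 further: 0% = growth equal to vehicle treated cultures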; settings: S. cerevisiae cln2 rad14 strain, at 50.0 µM, stronger effect = higher value
How it was run: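 Growth inhibition, relative to vehicle-treated controls, is the read-out. The test organism is a yeast strain with defined genetic alterations, cln2 rad14.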

[5] = NCI Yeast Anticancer Drug Screen. Data for the bub3 strain (AID 167); settings: S. cerevisiae bub3 mutant strain, at 50.0 µM, stronger effect = higher value
How it was run: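 In this screen, a yeast mutant lacking normal mitotic checkpoint function is challenged with compound. Relative growth versus vehicle gives the inhibition value.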

[6] = NCI Yeast Anticancer Drug Screen. Data for the mlh1 rad18 strain (AID 175); settings: S. cerevisiae mlh1 rad18 strain growth inhibition; at 50.0 µM; stronger effect = higher value
How it was run: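 Cells of a genetically altered yeast strain, deficient in DNA damage repair, were treated with compound. Their growth was then compared with that of vehicle-treated cultures to give inhibition.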

Compound	growth inhibition [1] [%]	growth inhibition [2] [%]	growth inhibition [3] [%]	growth inhibition [4] [%]	growth inhibition [5] [%]	growth inhibition [6]
CC(C)(C[NH-])C[NH-].[Cl][Pt+2][Cl]	-22.3	13.3	20.2	18.6	16.6	87.7% (active)
N#CC1CCCCC(=O)N1 (stereo unspecified)	3.55	2.2	-2.05	-3.6	-1.2	-1.55%
O=C(NC(=O)c1ccccc1[N+](=O)[O-])Nc1ccc(Oc2ncc(Br)cn2)c(Cl)c1	-1.35	-30.8	-19.4	0.6	-9.25	-56.8%
CCC1(O)C(=O)Nc2ccccc2C1=O (stereo unspecified)	-3	-22.8	-17.3	-13.6	-23.1	-5.85%
C(=C\c1ccccc1)/C=N/N=C/C=C/c1ccccc1	-5.5	-30.1	-10.9	-37	4.45	-4%
O=COCCO	-12.6	-5.6	7.6	-9.85	1.75	-9.1%
CC(=O)/C(=C\c1ccc(C(F)(F)F)cc1)C(=O)CCN(C)C	43.4	0.05	51.6	19.6	3.25	25.7%
CCCCOC(=O)C(C)C(=O)CCC(C)CC (stereo unspecified)	4.55	2.6	-1.1	-7.05	8.2	3.85%
CCNC1=C(OC)C(=O)C(NCC)=C(OC)C1=O	-6.2	7.25	2.6	-33.6	5.3	-5.8%
Cc1cc(-c2cc(C)on2)no1	-44.7	-2.75	-15.9	-30.1	-6.15	-3.25%
CN=S(=O)(OCCCCOS(=O)(=NC)c1ccc(C)cc1)c1ccc(C)cc1 (stereo unspecified)	10.6	-14.4	-26.4	-22.8	-23.4	-71.5%
CN(C)CC(CN(C)C)C(=O)/C=C/c1ccc(O)cc1	1.4	-2.25	6.05	6.35	22.4	5.5%
COC(=O)CSSCc1ccccc1	3.5	1.5	3.65	-26.1	-28.1	6.35%
Cc1ccc(NC(=O)COc2ccccc2)c(C)c1	4.35	19.9	15.9	-4.25	28.3	28.4%
O=C(Nc1ccccc1)c1nn(-c2cc(S(=O)(=O)O)c([N+](=O)[O-])cc2Cl)[n+](-c2cc(S(=O)(=O)[O-])c([N+](=O)[O-])cc2Cl)n1	-4.45	-3.25	-25.1	-26.8	-23.6	2.3%
C/C=C(\c1ccccc1)N1CCOCC1	17.9	-9.15	-8.6	-37.5	7.1	5.25%
CCc1n[nH]c(=O)n1NC(=O)/C=C\C(=O)O	-12.2	-16.1	-23.9	-17.7	-10.7	-25.5%
CCCCCCCCCCCCCCCOc1ccc2ccccc2c1	-11.4	8.2	-5.8	-27.7	-7.05	-35.1%
CCC(=O)OC1CCC2(C)C(=CCC3C2CCC2(C)C(C(C)CCCC(C)C)CCC32)C1 (stereo unspecified)	3.1	7.6	-20.6	4.45	-0.8	-12.2%
O=C(Nc1nc2ccc([N+](=O)[O-])cc2s1)C(=O)C(C(=O)c1ccccc1F)C1OC(=O)c2ccccc21 (stereo unspecified)	29.8	39.6	59.5	25.6	38.5	27.8%
N#Cc1c(N)ncn1C1OC(CO)C(O)C1O (stereo unspecified)	-17.6	-7.6	-20.9	-16.3	0.15	-13.3%
